Among the data in PubChem BioAssay (NCI) are growth values, retold here.

Compounds without any hit were thinned out: in the full panel of roughly 83,000, 20% have a hit.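 Activity criterion: percent growth below 10, measured after cells in 96-well plates were exposed to a single compound concentration for 48 hours.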 Values without a mark were called inactive. Calls of active or inactive are those of the source.

Assay in all cases: NCI-60 one-dose screen, 48 h (100 = growth as untreated, 0 = no growth, -100 = all killed)
Settings in all cases: 10 µM unless noted

In assay [1] the test system is T-47D breast.
In assay [2] the test system is BT-549 breast.
Assay [3] deals with MDA-MB-435 melanoma.
Assay [4] relates to SW-620 colon.
For assay [5], the system named is MCF7 breast.
For assay [6], the system named is HCT-116 colon.
The test system of assay [7] is HCC-2998 colon.
Assay [8] relates to KM12 colon.

`COc1cc2c(cc1OCCCCn1c(-c3cc(=O)c4ccccc4o3)nc3ccccc31)N=C[C@@H]1CCCN1C2=O`: the growth in assay [1] is 79.4%; in assay [2], 101%; in assay [3], 94.9%; in assay [4] it was 86.6%; in assay [5], 72.6%; in assay [6] it was 101%. Also, the growth in assay [7] was 128%; in assay [8], 105%.
Turning to `N#CC1=C(N)n2nc(-c3ccncc3)nc2NC1c1cccc2ccccc12` (centres undefined), the growth was 66.2% in assay [1]; 90.1% in assay [2]; 88.1% in assay [3]; 100% in assay [4]; 80.5% in assay [5]; 87.9% in assay [6]. Moreover, the growth was 105% in assay [7] and 97.6% in assay [8].
For the compound `Nc1nc(-c2ccccc2)cs1`, the growth in assay [1] was 96.7%; in assay [2] it was 116%; in assay [3], 107%; in assay [4] it was 108%; in assay [5], 94.4%; in assay [6], 94.8%. For the same compound, the growth in assay [7] was 104%; in assay [8], 106%.
For the compound `CNC(=O)c1cc(Oc2ccc3c(c2)sc2nc(-c4ccc(Cl)cc4)cn23)ccn1`, the growth in assay [1] is 79%; in assay [2], 87.8%; in assay [3], 97.7%; in assay [4] it was 97.3%; in assay [5] it was 72%; in assay [6], 80.9%. The growth is 90.1% in assay [7] and 92.9% in assay [8].
For `COC1=CC(c2ccc[nH]2)=N/C1=C\c1[nH]c(C)c(C(=O)CCCCC(=O)NCc2ccccc2)c1C`, the growth in assay [1] was 50.5%; in assay [2], 21.5%; in assay [3] it was -20% (active); in assay [4], -96.7% (active); in assay [5], -100% (active); in assay [6], -83.1% (active). In addition, the growth in assay [7] is 57.8%; in assay [8] it was -25.2% (active).
For `COc1ccc(N=C2NN=C(c3ccc(F)cc3)CS2)cc1OC`, the growth in assay [1] is 86.7%; in assay [2], 108%; in assay [3], 83.3%; in assay [4] it was 98.6%; in assay [5], 104%; in assay [6], 96.1%. The results for the growth in assay [7] and in assay [8] were 98.1% and 99.2%, respectively.
As for `COC1=CC(c2ccc[nH]2)=N/C1=C\c1[nH]c(C)c(C(=O)CCCCC(=O)Oc2ccc3c(c2)CCC2C3CC[C@]3(C)[C@@H](O)CC[C@@H]23)c1C` (some centres undefined), the growth is 5.62% (active) in assay [1]; 50.3% in assay [2]; 51.2% in assay [3]; 37.4% in assay [4]; 27.2% in assay [5]; 20.9% in assay [6]. Moreover, the growth is 83.1% in assay [7] and 29.4% in assay [8].
Turning to `CCN(Cc1ccc(CN(CC)C(=O)C(Cl)(Cl)Cl)cc1)C(=O)C(Cl)(Cl)Cl`, the growth in assay [1] is 78.2%; in assay [2], 78.3%; in assay [3] it was 83.7%; in assay [4], 89%; in assay [5], 89.2%; in assay [6], 56.4%. The growth in assay [7] is 92.4%; in assay [8] it was 81.5%.
Take `Nc1c(C(=O)Nc2c(Cl)cccc2Cl)sc2nc3c(cc12)CCCCC3`: the growth is 57.7% in assay [1]; 52.6% in assay [2]; 9.69% (active) in assay [3]; 46.1% in assay [4]; 18.4% in assay [5]; 62.3% in assay [6]. In addition, the growth in assay [7] was 57%; in assay [8], 53.6%.
In the case of `COc1cc(C2CC(c3c(C)[n+]([O-])c4ccccc4[n+]3[O-])=NN2)cc(OC)c1OC` (centres undefined), the growth in assay [1] was 95.4%; in assay [2], 104%; in assay [3] it was 95.6%; in assay [4], 101%; in assay [5] it was 91.8%; in assay [6], 104%. Further, the values for the growth in assay [7] and in assay [8] were 76.1% and 104%, respectively.
Turning to `CCCS(=O)(=O)c1nc(NC2CC2)cc(-c2ccc3c(ccn3C3CC(C)(C)NC(C)(C)C3)c2)n1`, the growth is -74.3% (active) in assay [1]; -35.7% (active) in assay [2]; 11.5% in assay [3]; -61.6% (active) in assay [4]; -80.5% (active) in assay [5]; -78.2% (active) in assay [6]. In addition, the figures for the growth in assay [7] and in assay [8] were 1.29% (active) and 6.05% (active), respectively.
In the case of `CCCC(C(=O)OCC)C(C)OC(=O)OCC` (centres undefined), the growth was 86.6% in assay [1]; 115% in assay [2]; 101% in assay [3]; 113% in assay [4]; 101% in assay [5]; 103% in assay [6]. Besides, the figures for the growth in assay [7] and in assay [8] were 103% and 101%, respectively.
Consider `COc1ccc(/C=C2\C(=O)N(C(=O)c3csc(NC(C)=O)n3)N=C2C)cc1`, for which the growth was 99.2% in assay [1]; 95.9% in assay [2]; 106% in assay [3]; 106% in assay [4]; 88.4% in assay [5]; 98.2% in assay [6]. Besides, the growth in assay [7] was 103%; in assay [8] it was 102%.
For the compound `CN1CCN(CCCOc2ccc3nc(Nc4ccc(C(F)(F)F)c(Cl)c4)ccc3c2)CC1`, the growth in assay [1] is 39.9%; in assay [2], 80.9%; in assay [3] it was -74.9% (active); in assay [4], -70.4% (active); in assay [5] it was -69.5% (active); in assay [6], 0.975% (active). Besides, the growth is -71.1% (active) in assay [7] and -14.3% (active) in assay [8].
Take `O=C(NCCCN1CCN(CCCNC(=O)C2CCCCC2)CC1)C1CCCCC1`: the growth in assay [1] was 90%; in assay [2], 96.4%; in assay [3], 96.4%; in assay [4] it was 95%; in assay [5], 95.7%; in assay [6] it was 95.6%. Besides, the growth is 99.9% in assay [7] and 104% in assay [8].
Turning to `CCc1c(C(=O)Nc2ccc3ccccc3c2)[nH]c(C)c1C(C)=O`, the growth in assay [1] is 83.6%; in assay [2] it was 112%; in assay [3], 78.7%; in assay [4] it was 99.5%; in assay [5], 84.6%; in assay [6], 99.5%. The growth in assay [7] is 99.1%; in assay [8], 84.7%.
On to `Nc1nn2cc(-c3ccc(Cl)s3)nc2c2ccccc12`, for which the growth in assay [1] was 55.8%; in assay [2], 105%; in assay [3] it was 93.4%; in assay [4], 98.6%; in assay [5] it was 44.3%; in assay [6] it was 77.6%. Besides, the growth in assay [7] is 92.4%; in assay [8] it was 79.2%.
For `COc1cccc(C2CC(=O)Nc3c2c(C)nn3-c2nc3ccccc3[nH]2)c1OC` (centres undefined), the growth in assay [1] was 64.5%; in assay [2], 87.1%; in assay [3], 58.5%; in assay [4], 77.1%; in assay [5] it was 62.5%; in assay [6], 36.2%. Further, the growth in assay [7] is 120%; in assay [8], 67.9%.
As to `O=C(Nc1ccc(Br)c(Cl)c1)c1cc(F)ccc1O`, the growth is 3.88% (active) in assay [1]; -39% (active) in assay [2]; -11.3% (active) in assay [3]; 7.76% (active) in assay [4]; 2.5% (active) in assay [5]; -21.8% (active) in assay [6]. In addition, the growth in assay [7] is 14.7%; in assay [8], 2.98% (active).
Regarding `Cc1ccc2c(c1)ncn2-c1ncnc2c1CC(C)c1ccccc1N2C` (centres undefined), the growth was 24.4% in assay [1]; -6.44% (active) in assay [2]; 11.8% in assay [3]; 22.9% in assay [4]; 12.9% in assay [5]; 10.1% in assay [6]. For the same compound, the growth in assay [7] was 26.8%; in assay [8], 10.5%.
Take `O=C(/C=C/CN1CCOCC1)Nc1cc2c(Nc3ccc(F)c(Cl)c3F)ncnc2cc1OCCOC(F)F`: the growth in assay [1] was 1.51% (active); in assay [2], 54.3%; in assay [3] it was 69.1%; in assay [4], 89.7%; in assay [5], 60.7%; in assay [6], 49.4%. The growth in assay [7] was 69.1%; in assay [8] it was 74.1%.
In the case of `O=S(=O)(O)CCl`, the growth is 97.2% in assay [1]; 100% in assay [2]; 108% in assay [3]; 103% in assay [4]; 103% in assay [5]; 103% in assay [6]. In addition, the growth in assay [7] is 98.9%; in assay [8] it was 105%.
For the compound `COC(=O)CCCCCN=Cc1c(O)c(O)c(C(C)C)c2cc(C)c(-c3c(C)cc4c(C(C)C)c(O)c(O)c(C=NCCCCCC(=O)OC)c4c3O)c(O)c12`, the growth in assay [1] was 11.8%; in assay [2] it was 35.1%; in assay [3], 21.1%; in assay [4], 20.2%; in assay [5], 12.9%; in assay [6], 9.82% (active). Further, the growth in assay [7] was 30.2%; in assay [8], 19.7%.
`COc1cc2c3c(c(=O)oc2cc1OS(=O)(=O)c1ccc(C(F)(F)F)cc1)CCCCC3`: the growth was 80.9% in assay [1]; 75.4% in assay [2]; 91.6% in assay [3]; 102% in assay [4]; 89.6% in assay [5]; 66.6% in assay [6]. For the same compound, the growth was 97.6% in assay [7] and 92.1% in assay [8].
Regarding `COc1ccccc1OCC(=O)Nc1sc2c(c1C(N)=O)CCC2`, the growth in assay [1] is 62.5%; in assay [2], 85.6%; in assay [3], 78.9%; in assay [4], 64.5%; in assay [5], 27.8%; in assay [6], 63.1%. In addition, the results for the growth in assay [7] and in assay [8] were 58.8% and 105%, respectively.
For `COc1ccc(/C(=N\O)c2cc(OC)c(OC)c(OC)c2)c(OC)c1N`, the growth in assay [1] was 45.1%; in assay [2], 2.29% (active); in assay [3], -66.3% (active); in assay [4] it was 23.4%; in assay [5], 15.6%; in assay [6], 7.66% (active). Also, the growth in assay [7] is 35.7%; in assay [8], 11.7%.
On to `COc1cc(-c2csc(NC(=O)Nc3ccc(Cl)cc3Cl)n2)cc(OC)c1OC`, for which the growth in assay [1] was 26.6%; in assay [2] it was 38.3%; in assay [3], -7.76% (active); in assay [4], 28.8%; in assay [5], 11.8%; in assay [6] it was 19.3%. In addition, the growth in assay [7] was 60.1%; in assay [8], 24.6%.
For the compound `COc1ccc(/C=C\c2cc(OC)c(OC)c(OC)c2)c(NS(=O)(=O)c2ccc(C(C)(C)C)cc2)c1O`, the growth was 72.2% in assay [1]; 37.7% in assay [2]; -17% (active) in assay [3]; 31.7% in assay [4]; 10.1% in assay [5]; 13.4% in assay [6]. Also, the figures for the growth in assay [7] and in assay [8] were 19.5% and 12.1%, respectively.
